Reference: PubChem BioAssay (EPA / NIEHS)
Several values for one entry are separate records, joined by “and”; a condition that tells them apart may be missing. Equal values may be shown once. Results filed as inconclusive are left out. Some structures have more than one record in an assay (separate samples or runs), and their calls can disagree. Activity calls are given as the source filed them. How the source made its calls, unless noted: active means hit-call score of the fitted dose curve at least 0.9, where 1 is the maximum; inactive means score below 0.9.

Assays:
CD40, CD40 (gene 958) = assay: BSK_SAg_CD40: BioMAP Diversity Plus: SAg Assay for CD40 Biomarker Activity (AID 2283088); conditions: primary human HUVEC with PBMC; actives raise or lower the signal
Outline: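 HUVEC/PBMC co-culture, 24 h post-dose; CD40 by ELISA, fluorescence intensity; bidirectional fit vs DMSO negative control.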

[1] = ATG_AP_1_CIS: Attagene CIS-FACTORIAL HepG2 Assay for human Activator Protein 1 (AP-1) (AID 2282931); conditions: HepG2 Attagene cis-factorial AP-1 reporter mRNA; actives raise or lower the signal
Outline: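 We transfected HepG2 cells transiently with a set of cis-regulated reporter transcription units, dosed them for 24 h, and quantified reporter mRNA via RT-PCR and capillary electrophoresis, scoring gain or loss of signal relative to DMSO.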

[2] = ATG_FoxO_CIS: Attagene CIS-FACTORIAL HepG2 Assay for human Forkhead box O (FoxO) (AID 2282943); conditions: HepG2 Attagene cis-reporter, FoxO element, mRNA; actives raise or lower the signal
Outline: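 Endogenous transcription factor activity read from multiplexed cis-promoter reporter transcripts in transiently transfected HepG2, 24 h after dosing. Reporter RNA measured via RT-PCR plus capillary electrophoresis of FAM-labeled products; gain or loss relative to DMSO.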

[3] = ATG_GATA_CIS: Attagene CIS-FACTORIAL HepG2 Assay for human GATA Binding Protein (AID 2282944); conditions: HepG2 GATA cis-element reporter, Attagene multiplex mRNA; actives raise or lower the signal
Outline: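 Endogenous transcription factor activity was captured through cis-promoter-driven reporters in transfected HepG2 cells. After 24 h exposure, reporter transcripts were quantified by RT-PCR with fluorescent capillary electrophoresis, and responses fitted both directions against DMSO.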

[4] = ATG_ISRE_CIS: Attagene CIS-FACTORIAL HepG2 Assay for human Interferon Regulatory Factor 1 (IRF1) binding to an Interferon-Stimulated Response Element (ISRE) (AID 2282948); conditions: HepG2 ISRE cis-reporter (Attagene), mRNA transcription readout; actives raise or lower the signal
Outline: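 Read-out: fluorescent RT-PCR products resolved by capillary electrophoresis, reporting endogenous transcription factor activity via ISRE-driven reporter mRNA in transfected HepG2 cells dosed for 24 h; gain or loss fitted relative to DMSO.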

[5] = ATG_M_06_CIS: Attagene CIS-FACTORIAL HepG2 Assay for M06 Transcription Factor (Internal Marker) (AID 2282950); conditions: HepG2 Attagene CIS-FACTORIAL M06 internal marker reporter; actives raise or lower the signal
Outline: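 Steps: transfect HepG2 with multiplexed cis-element reporter constructs; dose chemical 24 h; extract RNA with DNase treatment; reverse-transcribe, PCR-amplify, 6-FAM label, HpaI digest; separate fragments by capillary electrophoresis. Activity fitted both directions versus DMSO.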

[6] = ATG_MRE_CIS: Attagene CIS-FACTORIAL HepG2 Assay for human Metal Responsive Element (MRE) (AID 2282954); conditions: HepG2 MRE cis-reporter transcription, Attagene multiplex; actives raise or lower the signal
Outline: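 Multiplexed cis-reporter assay in human HepG2 liver cells, 24 h incubation with test chemical. Reporter transcripts measured by RT-PCR and capillary electrophoresis; values from bidirectional curve fitting versus DMSO.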

[7] = target: Paired box protein Pax-6 (Homo sapiens) (UniProt P26367); assay: ATG_Pax6_CIS: Attagene CIS-FACTORIAL HepG2 Assay for human Paired Box 6 (PAX6) (AID 2282956); conditions: HepG2 CIS-FACTORIAL PAX6 reporter transcription, RNA readout; actives raise or lower the signal
Sequence of Paired box protein Pax-6 (Homo sapiens) (P26367 whole entry, looked up): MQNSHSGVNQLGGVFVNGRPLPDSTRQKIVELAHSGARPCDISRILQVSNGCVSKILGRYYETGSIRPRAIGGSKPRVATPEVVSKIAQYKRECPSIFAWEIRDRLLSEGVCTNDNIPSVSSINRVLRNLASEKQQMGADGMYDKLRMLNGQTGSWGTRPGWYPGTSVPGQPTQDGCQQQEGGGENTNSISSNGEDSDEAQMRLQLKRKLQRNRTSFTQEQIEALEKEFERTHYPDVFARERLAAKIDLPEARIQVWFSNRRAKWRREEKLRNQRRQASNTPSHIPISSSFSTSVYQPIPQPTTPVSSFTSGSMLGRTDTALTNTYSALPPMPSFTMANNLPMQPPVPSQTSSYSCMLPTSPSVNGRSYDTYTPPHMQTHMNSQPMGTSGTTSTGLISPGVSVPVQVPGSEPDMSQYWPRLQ
Outline: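 Readout: reporter transcript fluorescence after RT-PCR and capillary electrophoresis. Cells: HepG2, transiently transfected with cis-regulated MRTUs. Exposure 24 h. Gain or loss of signal fitted bidirectionally relative to DMSO.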

[8] = target: Transcription factor Sp1 (Homo sapiens) (UniProt P08047); assay: ATG_Sp1_CIS: Attagene CIS-FACTORIAL HepG2 Assay for human Specificity Protein 1 (Sp1) (AID 2282961); conditions: HepG2 Sp1 cis-reporter transcription, actives raise or lower the signal
Sequence of Transcription factor Sp1 (Homo sapiens) (P08047 whole entry, looked up): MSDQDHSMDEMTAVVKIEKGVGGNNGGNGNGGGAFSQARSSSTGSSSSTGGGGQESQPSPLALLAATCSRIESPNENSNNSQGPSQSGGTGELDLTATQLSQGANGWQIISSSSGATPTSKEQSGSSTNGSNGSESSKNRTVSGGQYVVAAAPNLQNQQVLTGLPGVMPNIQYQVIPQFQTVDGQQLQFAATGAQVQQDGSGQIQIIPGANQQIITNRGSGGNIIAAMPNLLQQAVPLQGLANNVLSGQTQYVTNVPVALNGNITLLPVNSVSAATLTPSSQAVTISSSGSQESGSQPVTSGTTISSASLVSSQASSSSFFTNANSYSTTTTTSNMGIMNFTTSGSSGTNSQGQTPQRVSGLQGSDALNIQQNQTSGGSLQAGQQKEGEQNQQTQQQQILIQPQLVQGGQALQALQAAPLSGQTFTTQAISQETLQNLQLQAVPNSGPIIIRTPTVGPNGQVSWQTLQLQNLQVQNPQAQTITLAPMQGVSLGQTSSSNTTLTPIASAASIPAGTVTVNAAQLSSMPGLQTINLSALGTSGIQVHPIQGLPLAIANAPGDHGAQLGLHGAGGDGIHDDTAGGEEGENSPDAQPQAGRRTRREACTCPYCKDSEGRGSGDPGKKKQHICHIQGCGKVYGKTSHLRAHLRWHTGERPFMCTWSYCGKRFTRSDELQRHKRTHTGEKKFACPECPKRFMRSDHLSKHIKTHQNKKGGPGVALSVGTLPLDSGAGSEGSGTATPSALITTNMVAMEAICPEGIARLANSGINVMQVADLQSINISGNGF
Outline: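 Chemicals are dosed onto HepG2 cells transfected with multiple cis-promoter reporter constructs, and after 24 h reporter RNA is reverse-transcribed, PCR-amplified and resolved by capillary electrophoresis for fluorescence quantitation; activity is scored up or down against DMSO.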

[9] = ATG_SREBP_CIS: Attagene CIS-FACTORIAL HepG2 Assay for human Sterol Regulatory Element Binding (SREBP) (AID 2282962); conditions: HepG2 Attagene cis-factorial SREBP reporter, mRNA; actives raise or lower the signal
Outline: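 Readout: fluorescent reporter-transcript peaks resolved by capillary electrophoresis after RT-PCR. Cells were human HepG2 carrying transfected cis-promoter reporter constructs, dosed for 24 h. Gain or loss of signal was fitted against DMSO controls.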

[10] = target: Signal transducer and activator of transcription 3 (Homo sapiens) (UniProt P40763); assay: ATG_STAT3_CIS: Attagene CIS-FACTORIAL HepG2 Assay for human Signal Transducer and Activator of Transcription 3 (STAT3) (AID 2282963); conditions: HepG2, Attagene cis-factorial STAT3 reporter transcription; actives raise or lower the signal
Sequence of Signal transducer and activator of transcription 3 (Homo sapiens) (P40763 whole entry, looked up): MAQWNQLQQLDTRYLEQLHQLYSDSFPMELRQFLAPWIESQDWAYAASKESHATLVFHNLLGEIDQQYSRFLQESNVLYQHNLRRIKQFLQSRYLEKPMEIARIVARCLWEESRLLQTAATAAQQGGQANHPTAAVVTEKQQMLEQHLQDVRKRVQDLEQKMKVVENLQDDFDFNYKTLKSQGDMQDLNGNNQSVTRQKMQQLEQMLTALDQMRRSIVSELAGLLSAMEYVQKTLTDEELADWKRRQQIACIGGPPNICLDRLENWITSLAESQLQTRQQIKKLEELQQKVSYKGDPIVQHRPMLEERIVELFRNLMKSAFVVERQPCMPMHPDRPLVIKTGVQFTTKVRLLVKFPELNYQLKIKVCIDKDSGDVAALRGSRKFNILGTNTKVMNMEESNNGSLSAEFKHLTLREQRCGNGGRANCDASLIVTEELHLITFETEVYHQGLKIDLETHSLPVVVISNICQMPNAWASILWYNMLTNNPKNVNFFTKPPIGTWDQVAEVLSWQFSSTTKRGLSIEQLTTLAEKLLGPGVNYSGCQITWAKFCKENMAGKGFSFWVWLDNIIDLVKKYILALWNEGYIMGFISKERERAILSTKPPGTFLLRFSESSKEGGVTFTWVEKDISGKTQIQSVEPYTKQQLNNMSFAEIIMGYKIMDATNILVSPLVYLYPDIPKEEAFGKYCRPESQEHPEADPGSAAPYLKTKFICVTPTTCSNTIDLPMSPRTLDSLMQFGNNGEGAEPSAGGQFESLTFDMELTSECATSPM
Outline: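 Cis-factorial format: endogenous transcription factors in HepG2 drive transfected reporter units. After 24 h treatment, reporter RNA was reverse-transcribed, amplified, FAM-labelled and HpaI-digested before CE analysis; activity scored in both directions against DMSO.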

[11] = ATG_TAL_CIS: Attagene CIS-FACTORIAL HepG2 Assay for human TAL Basal Promoter (AID 2282966); conditions: HepG2 Attagene cis-factorial TAL promoter reporter; actives raise or lower the signal;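 further: background control endpoint measuring basal TAL promoter reporter mRNA not a specific factor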
Outline: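 HepG2, transient MRTU transfection, 24 h compound exposure; RNA → oligo(dT) RT → PCR → 6-FAM primer extension → HpaI digest → CE fluorescence. Bidirectional curve fit vs DMSO. Background-control readout.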

[12] = target: X-box-binding protein 1 (Homo sapiens) (UniProt P17861); assay: ATG_Xbp1_CIS: Attagene CIS-FACTORIAL HepG2 Assay for human X-box Binding Protein 1 (XBP1) (AID 2282972); conditions: HepG2 XBP1 cis-element reporter, Attagene multiplex; actives raise or lower the signal
Sequence of X-box-binding protein 1 (Homo sapiens) (P17861 whole entry, looked up, the tested form may be a part): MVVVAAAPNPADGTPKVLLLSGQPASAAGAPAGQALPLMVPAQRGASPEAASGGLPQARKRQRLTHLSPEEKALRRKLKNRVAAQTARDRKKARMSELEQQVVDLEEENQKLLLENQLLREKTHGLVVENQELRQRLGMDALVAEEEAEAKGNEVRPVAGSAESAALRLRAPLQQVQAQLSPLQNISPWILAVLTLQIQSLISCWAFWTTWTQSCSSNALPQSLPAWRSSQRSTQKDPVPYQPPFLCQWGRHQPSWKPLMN
Outline: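 Read-out: fluorescent reporter mRNA fragments resolved by capillary electrophoresis after RT-PCR. Human HepG2 liver cells carried transfected cis-promoter reporter units and were exposed to chemicals for 24 hours. Gain or loss of signal fitted relative to DMSO baseline.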

[13] = target: Transcriptional activator Myb (Homo sapiens) (UniProt P10242); assay: ATG_Myb_CIS: Attagene CIS-FACTORIAL HepG2 Assay for human Myeloblastosis (Myb) Proto-Oncogene Transcription Factor (AID 2282986); conditions: HepG2 Attagene CIS-FACTORIAL Myb reporter transcription; actives raise or lower the signal
Sequence of Transcriptional activator Myb (Homo sapiens) (P10242 whole entry, looked up): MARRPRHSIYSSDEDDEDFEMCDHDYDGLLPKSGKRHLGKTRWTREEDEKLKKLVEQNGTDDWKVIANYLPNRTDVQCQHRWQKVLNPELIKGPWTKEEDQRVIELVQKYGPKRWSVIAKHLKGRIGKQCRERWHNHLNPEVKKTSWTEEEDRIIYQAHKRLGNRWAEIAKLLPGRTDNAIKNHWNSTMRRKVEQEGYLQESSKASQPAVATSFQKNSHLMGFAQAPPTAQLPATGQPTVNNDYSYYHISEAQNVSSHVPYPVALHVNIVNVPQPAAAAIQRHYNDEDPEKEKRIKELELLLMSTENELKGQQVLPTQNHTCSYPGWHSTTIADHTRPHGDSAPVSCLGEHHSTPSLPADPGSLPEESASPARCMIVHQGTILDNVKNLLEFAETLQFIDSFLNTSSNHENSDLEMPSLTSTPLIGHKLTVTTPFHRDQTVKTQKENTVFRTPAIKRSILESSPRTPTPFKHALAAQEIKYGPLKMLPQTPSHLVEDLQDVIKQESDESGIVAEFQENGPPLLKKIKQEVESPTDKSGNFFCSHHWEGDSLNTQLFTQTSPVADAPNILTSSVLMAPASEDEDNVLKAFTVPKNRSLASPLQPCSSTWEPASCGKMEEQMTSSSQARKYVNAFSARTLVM
Outline: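 Using HepG2 liver cells bearing transiently transfected cis-promoter reporter constructs, the assay measures induction or loss of reporter mRNA after 24 hours of dosing. Detection used fluorescently labeled RT-PCR products separated by capillary electrophoresis.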

[14] = target: Nuclear respiratory factor 1 (Homo sapiens) (UniProt Q16656); assay: ATG_NRF1_CIS: Attagene CIS-FACTORIAL HepG2 Assay for human Nuclear Respiratory Factor 1 (NRF1) Orphan Gene (AID 2282987); conditions: HepG2 NRF1 cis-element reporter, Attagene multiplex; actives raise or lower the signal
Sequence of Nuclear respiratory factor 1 (Homo sapiens) (Q16656 whole entry, looked up): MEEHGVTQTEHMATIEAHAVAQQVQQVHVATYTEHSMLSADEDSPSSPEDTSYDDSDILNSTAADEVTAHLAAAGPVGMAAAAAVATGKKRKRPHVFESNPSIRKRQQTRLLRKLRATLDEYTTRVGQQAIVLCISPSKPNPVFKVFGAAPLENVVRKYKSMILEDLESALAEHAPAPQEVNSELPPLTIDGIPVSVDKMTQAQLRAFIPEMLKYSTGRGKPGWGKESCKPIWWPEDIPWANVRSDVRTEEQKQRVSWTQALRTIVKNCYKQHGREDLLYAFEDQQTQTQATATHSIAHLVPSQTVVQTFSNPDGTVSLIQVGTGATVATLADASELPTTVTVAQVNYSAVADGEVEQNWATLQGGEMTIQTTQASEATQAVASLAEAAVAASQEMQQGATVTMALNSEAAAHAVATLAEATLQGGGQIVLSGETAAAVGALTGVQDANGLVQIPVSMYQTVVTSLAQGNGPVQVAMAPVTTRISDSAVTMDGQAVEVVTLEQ
Outline: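 Reporter mRNA induction or loss in HepG2 cells after 24 h dosing; cis-regulated reporter constructs report endogenous transcription-factor activity. Quantified by RT-PCR/capillary electrophoresis fluorescence, DMSO-referenced.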

[15] = ATG_NFI_CIS: Attagene CIS-FACTORIAL HepG2 Assay for human Nuclear Factor I (NFI) (AID 2282989); conditions: HepG2 cis-regulatory reporter, NFI response element transcription; actives raise or lower the signal
Outline: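 HepG2, transient MRTU, 24 h exposure; RNA→cDNA→PCR→FAM label→HpaI→CE fluorescence. Bidirectional fit, DMSO = baseline.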

[16] = ATG_NRF2_ARE_CIS: Attagene CIS-FACTORIAL HepG2 Assay for human Nuclear Factor Erythroid 2 Related Factor 2 (NFR2) response to Antioxidant Response Elements (ARE) (AID 2282992); conditions: HepG2 Attagene ARE/NRF2 reporter, transcription factor activity; actives raise or lower the signal;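 on AC50: reporter mRNA level measured by RT-PCR and capillary electrophoresis fluorescence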
Outline: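 Readout: reporter mRNA quantified by RT-PCR plus FAM-labelled primer extension, HpaI digestion and capillary electrophoresis, 24 h after dosing transfected HepG2 cells. Gain or loss of signal is fitted bidirectionally against DMSO baseline.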

[17] = ATG_Oct_MLP_CIS: Attagene CIS-FACTORIAL HepG2 Assay for human Octamer-Binding Transcription Factor (Oct) (AID 2282993); conditions: HepG2 Attagene cis-factorial Oct reporter, mRNA; actives raise or lower the signal
Outline: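 Multiplexed cis-reporter assay in human liver HepG2 cells, 24 h incubation. Reporter RNA amplified and labelled, then resolved by capillary electrophoresis; DMSO serves as negative control and baseline.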

[18] = target: Cellular tumor antigen p53 (Homo sapiens) (UniProt P04637); assay: ATG_p53_CIS: Attagene CIS-FACTORIAL HepG2 Assay for human p53 Transcription Factor (AID 2282994); conditions: HepG2 p53 cis-element reporter, Attagene mRNA; actives raise or lower the signal
Sequence of Cellular tumor antigen p53 (Homo sapiens) (P04637 whole entry, looked up): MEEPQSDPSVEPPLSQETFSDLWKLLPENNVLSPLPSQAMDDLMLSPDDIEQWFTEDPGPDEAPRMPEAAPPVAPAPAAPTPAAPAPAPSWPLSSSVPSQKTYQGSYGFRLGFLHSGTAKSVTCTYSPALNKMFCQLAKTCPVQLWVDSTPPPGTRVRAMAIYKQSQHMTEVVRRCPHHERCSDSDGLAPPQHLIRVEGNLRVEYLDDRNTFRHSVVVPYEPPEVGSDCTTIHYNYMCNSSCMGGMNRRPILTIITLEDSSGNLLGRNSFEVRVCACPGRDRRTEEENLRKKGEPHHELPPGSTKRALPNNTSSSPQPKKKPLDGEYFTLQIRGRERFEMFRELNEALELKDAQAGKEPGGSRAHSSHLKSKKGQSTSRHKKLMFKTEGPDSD
Outline: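 Read-out: reporter mRNA by RT-PCR plus capillary electrophoresis with fluorescence detection. Human HepG2 liver cells carried transfected multi-reporter cis-element constructs, dosed 24 h. Gain or loss of signal fitted bidirectionally against DMSO control.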

[19] = target: bovine Estrogen Receptor (ER), ESR1 (gene 407238) (UniProt P49884); assay: NVS_NR_bER: NovaScreen (NVS) Nuclear Receptor Binding Assay for bovine Estrogen Receptor (ER) (AID 2283345; active means hit-call score of the fitted dose curve at least 0.9, where 1 is the maximum;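 further: actives lower the bound radioligand count which means they displace the ER ligand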)
Sequence of bovine Estrogen Receptor (ER), ESR1 (gene 407238) (P49884 whole entry, looked up): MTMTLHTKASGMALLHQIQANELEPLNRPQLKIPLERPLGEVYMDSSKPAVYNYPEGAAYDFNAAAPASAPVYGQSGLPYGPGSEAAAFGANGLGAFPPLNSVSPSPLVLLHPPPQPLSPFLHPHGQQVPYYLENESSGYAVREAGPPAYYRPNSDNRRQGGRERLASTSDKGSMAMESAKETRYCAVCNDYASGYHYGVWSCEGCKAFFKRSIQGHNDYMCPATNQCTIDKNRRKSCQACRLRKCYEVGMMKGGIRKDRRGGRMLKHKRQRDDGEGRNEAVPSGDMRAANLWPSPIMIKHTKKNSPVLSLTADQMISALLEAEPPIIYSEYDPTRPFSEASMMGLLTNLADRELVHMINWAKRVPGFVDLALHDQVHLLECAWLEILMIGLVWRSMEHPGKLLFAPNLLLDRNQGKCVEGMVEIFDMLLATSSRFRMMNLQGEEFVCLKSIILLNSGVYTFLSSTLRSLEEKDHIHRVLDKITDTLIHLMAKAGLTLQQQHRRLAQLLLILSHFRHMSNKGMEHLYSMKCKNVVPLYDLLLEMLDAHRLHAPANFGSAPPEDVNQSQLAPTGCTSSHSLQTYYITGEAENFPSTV
Outline: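 Scintillation counting of displaced radioligand gave the readout; bovine uterine membrane extract supplied the receptor. Measured 18 h post-dose, normalized to DMSO baseline. Single 25 uM duplicate screen preceded concentration-response follow-up.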

Measured: AC50

CCCCC(CC)COC(=O)C=Cc1ccc(OC)cc1 (configuration not stated)
active: CD40, CD40 (gene 958) 32.1 µM and 31.9 µM

CC1=NN(c2cc(Cl)c(S(=O)(=O)O)cc2Cl)C(=O)C1N=Nc1ccc(S(=O)(=O)O)cc1 (configuration not stated)
inactive: [1] | [2] | [3] | [4] | [5] | [6] | [7] | [8] | [9] | [10] | [11] | [12] | [13] | [14] | [15] | [16] | [17] | [18]

O=C(O)/C=C\C(=O)O
inactive: [1] | [2] | [3] | [4] | [5] | [6] | [7] | [8] | [9] | [10] | [11] | [12] | [13] | [14] | [15] | [16] | [17] | [18]

COc1cc(CNC(=O)CCCC/C=C/C(C)C)ccc1O
inactive: CD40, CD40 (gene 958)
active: CD40, CD40 (gene 958) 20 µM

CC(C)(C)C(=O)C(=O)O
inactive: [19]

CC(C)(C)NC(=O)[C@@H]1CN(Cc2cccnc2)CCN1C[C@@H](O)C[C@@H](Cc1ccccc1)C(=O)N[C@H]1c2ccccc2C[C@H]1O
inactive: [1] | [2] | [3] | [4] | [5] | [6] | [7] | [8] | [9] | [10] | [11] | [12] | [13] | [14] | [15] | [16] | [17] | [18]

Clc1ccccn1
inactive: [1] | [2] | [3] | [4] | [5] | [6] | [7] | [8] | [9] | [10] | [11] | [12] | [13] | [14] | [15] | [16] | [17] | [18]

COc1ccccc1Oc1c(NS(=O)(=O)c2ccc(C(C)(C)C)cc2)nc(-c2ncccn2)nc1OCCO
active: CD40, CD40 (gene 958) 20 µM
inactive: CD40, CD40 (gene 958)

CCCc1c(OCCCCc2nn[nH]n2)ccc(C(C)=O)c1O
active: [6] 128 µM | [9] 37.4 µM | [16] 100 µM
inactive: [1] | [2] | [3] | [4] | [5] | [7] | [8] | [10] | [11] | [12] | [13] | [14] | [15] | [17] | [18]

O=[N+]([O-])c1cc(S(=O)(=O)Nc2ccccc2)ccc1Nc1ccccc1
active: CD40, CD40 (gene 958) 26 µM and 25 µM

CCCCn1cc[n+](C)c1
inactive: [1] | [2] | [3] | [4] | [5] | [6] | [7] | [8] | [9] | [10] | [11] | [12] | [13] | [14] | [15] | [16] | [17]

CC(=O)CC(=O)OC(C)(C)C
inactive: [19]

O=[N+]([O-])c1cc[n+]([O-])cc1
inactive: [19]

CC/C=C\CC1=C(C)CCC1=O
inactive: [1] | [2] | [3] | [4] | [5] | [6] | [7] | [8] | [9] | [10] | [11] | [12] | [13] | [14] | [15] | [17] | [18]
active: [16] 35.9 µM

CCO[Si](OCC)(OCC)c1ccccc1
inactive: [1] | [2] | [3] | [4] | [5] | [6] | [7] | [8] | [9] | [10] | [11] | [12] | [13] | [14] | [15] | [16] | [17] | [18]

CCCCCCCCCCCCSC#N
inactive: [19]

OC(C(F)(F)F)(C(F)(F)F)C(O)(C(F)(F)F)C(F)(F)F
active: CD40, CD40 (gene 958) 35.2 µM and 28.6 µM

COc1ccccc1OCC(O)CO (configuration not stated)
inactive: [1] | [2] | [3] | [4] | [5] | [6] | [7] | [8] | [9] | [10] | [11] | [12] | [13] | [14] | [15] | [16] | [17] | [18]
